This note sets out measurements from PubChem BioAssay (NCI).

Compounds without any hit were thinned out: in the full panel of roughly 83,000, 20% have a hit.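 Single-dose data. Exposure time 48 hours. Values below 10 considered active.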 Unmarked numbers belong to inactive results. Calls of active or inactive are those of the source.

The test system of the test is HL-60(TB) leukemia. The test can be described thus: NCI-60 one-dose screen, 48 h (100 = growth as untreated, 0 = no growth, -100 = all killed). The settings on record: 10 µM unless noted.
With `CCOC(=O)c1cc(C#N)n2ncc3ccccc3c12`, the growth was 105%. Regarding `COc1ccc(NC(=O)c2sc3nc(C)c(C(=O)/C=C/c4ccccc4)cc3c2N)cc1`, the growth was 24.2%. For `Cn1c(=O)c2nc3c(=O)n(C)c(=O)n(C)c3nc2n(C)c1=O` the value was 85.1%; for `CN(C)c1ccc(O)c2c1CC1CC3C(N(C)C)C(=O)C(C(N)=O)=C(O)C3(O)C(=O)C1=C2O` (stereo unspecified), 51.3%; for `COC(=O)CC(=O)C(=O)OC`, 100%. For `Oc1ccccc1\C=N/N=C/C=C/c1ccccc1` the value was 38.5%; for `NC(CS/C(Cl)=C/Cl)C(=O)O` (stereo unspecified), 86.9%; for `COc1cc(/C=C/C(=O)c2ccc(Nc3nc(NCCO)nc(N4CCOCC4)n3)cc2)cc(OC)c1OC`, -28.6% (active).

`Cc1ccc(Cc2cnc(NC(=O)/C=C/c3cccc(C)c3)s2)cc1`: the growth is -15.4% (active). Consider `COc1ccc2c(CCCC(c3ccccc3)c3ccccc3)c3[n+](cc2c1OC)CCc1cc2c(cc1-3)OCO2`, for which the growth is -30.9% (active). For `CC1SC(c2c(Cl)cccc2Cl)N(NC(=O)c2[nH]c3ccc(F)cc3c2-c2ccccc2)C1=O` (stereo unspecified) the value was 103%; for `Cc1cnc([C@]23CC[C@@H](C)[C@H](C)[C@H]2C2=CC[C@@H]4[C@@]5(C)Cc6c([nH]c7ccccc67)C(C)(C)[C@@H]5CC[C@@]4(C)[C@]2(C)CC3)o1`, 38.2% [100 µM]. For `C/C=C(/C)C(=O)O[C@@H]1CC(C)(C)CC2C34OC(=O)[C@@]21CC[C@@]3(C)[C@]1(C)CCC2C(C)(C)C(=O)CC[C@]2(C)C1C[C@@H]4O` (stereo partly specified), the growth was 6.92% (active). For `CC(=O)c1ccc(C)cc1` the value was 93.4%; for `C=CCNC(=O)Cc1c(-c2ccc(OC)cc2)oc2c(OC)c3c(c(OC)c12)OCO3`, 102%; for `CC(C)NS(=O)(=O)c1cccc(-c2ccc3c(=O)n(CCCN)c4c(c3c2)C(=O)c2ccccc2-4)c1`, 125%. For `CCOc1cc(/C=N\NC(=O)C[N+](C)(C)C)ccc1O` the value was 87.7%. For `COc1ccc(CN2C(=O)/C(=C\C(=O)c3ccc(OCCN4CCCC4)cc3)c3ccccc32)cc1` the value was 4.86% (active); for `N#CCC1=NC(c2cccs2)=Nc2ccccc2S1`, 90.9%. As for `COC(=O)C(Cc1cnc[nH]1)N1CC(=O)N2[C@@H](c3ccccc3)SC[C@H]2C1=O` (stereo partly specified), the growth was 90.3%. In the case of `CCOC(=O)CC(=O)c1c(C)cc(C)cc1C`, the growth is 90.8%. Take `Nc1nc2c(c(=O)[nH]1)C(c1ccc3c(c1)OCO3)C=C(C(=O)O)N2` (stereo unspecified): the growth is 111%. For `O=C1/C=C/[C@@H](O)[C@@H]2C[C@@H](O)C[C@H]2/C=C/CCC[C@H](CCc2cccc3ccccc23)O1` the value was -44.8% (active).

Take `C=CC(=O)Nc1ccc(Nc2nccc(-c3ccc(N4CCCC4)c(C#N)c3)n2)cc1`: the growth is -71.8% (active). For `OB(O)c1ccsc1-c1nc2ccc3[nH]ncc3c2c2c1CCCC2`, the growth was 52.2%. For `COC(=O)[C@]12CC[C@@H](C)[C@H](C)[C@@H]1C1=CC(=O)[C@@H]3[C@@]4(C)C[C@@H](O)[C@H](O)[C@@]5(C)COC(=C45)C[C@@]3(C)[C@]1(C)CC2`, the growth is 41.9%. Regarding `COc1ccc(-c2cc(/C=C/C(=O)c3ccc(OC)c(OC)c3)[nH]n2)cc1`, the growth was -43.7% (active). Next, `N=C(N)c1ccc(-c2ccc(-c3ccc(Cl)cc3Cl)s2)nc1`: -35.7% (active). Take `COC(=O)[C@]12CCC(C)(C)C[C@H]1[C@H]1C(=O)C[C@@H]3[C@@]4(C)c5c([nH]c6ccccc6c5=O)C(C)(C)[C@@H]4CC[C@@]3(C)[C@]1(C)CC2`: the growth is 21.8%. For `O=CN1N=C(c2ccc(Nc3ccnc4cc(Cl)ccc34)cc2)CC1c1ccccc1` (stereo unspecified), the growth was -25.8% (active). As for `Fc1cc(-c2cnc3nonc3n2)c(Cl)cc1Cl`, the growth is -20.2% (active). On to `O=C(Nc1cccc(C(F)(F)F)c1)C(Cl)Cl`, for which the growth is 94.1%.

Consider `NC(=NC1C2CC3CC(C2)CC1C3)Nc1ccc(I)cc1` (stereo unspecified), for which the growth is 101%.

In the case of `Cc1ccc(S(=O)(=O)n2cc(C(=O)C(=O)N3CCOCC3)c3ccccc32)cc1`, the growth is 66.6%. Next, `COc1cc(-c2nc3ccc(C)cc3[nH]2)ccc1OCC(=O)N=Nc1c(O)[nH]c2ccc(Cl)cc12`: -55.6% (active); `COc1cc2c(c(OC)c1OC)-c1ccc(NNC(N)=S)c(=O)cc1[C@@H](NC(C)=O)CC2`: -13.9% (active).
